Screening results deposited in PubChem BioAssay by National Center for Advancing Translational Sciences (NCATS).
This is a sample that favours compounds with a hit; in the whole collection about 0.46% have one here.
TSG101-PTAP inh – blocks PTAP/TSG101 interaction to inhibit HIV-1 budding; Q99816; Fluorescence polarization, FITC-PTAP peptide / Tsg101 binding; Potency, µM (top dose mostly 115 µM), for the others: at the highest dose activity change, negative = inhibition, most hits filed as inhibitors; 340,000 tested, under 10 active; active = well fitted inhibition curve with a large enough effect in the main read-out, with a control signal flat, not every such curve was filed as active; inconclusive = small, poorly fitted or top-dose-only effect, or effect the other way, or a change in a side signal; inactive = no such curve, though single readings can be large or run the other way; note: % of control where 0% means no effect
Target sequence (Q99816 whole entry, looked up): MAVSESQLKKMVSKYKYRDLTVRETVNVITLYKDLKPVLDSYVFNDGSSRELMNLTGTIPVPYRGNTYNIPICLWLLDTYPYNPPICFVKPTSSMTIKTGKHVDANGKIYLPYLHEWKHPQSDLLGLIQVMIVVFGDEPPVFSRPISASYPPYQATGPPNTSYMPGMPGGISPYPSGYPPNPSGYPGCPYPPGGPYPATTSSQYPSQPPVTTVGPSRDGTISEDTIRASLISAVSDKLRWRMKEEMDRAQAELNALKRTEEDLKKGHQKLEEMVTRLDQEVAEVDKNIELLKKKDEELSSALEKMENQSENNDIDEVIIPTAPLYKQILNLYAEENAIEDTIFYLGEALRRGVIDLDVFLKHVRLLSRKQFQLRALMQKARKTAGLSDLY
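Steps: Tsg101 binding domain dispensed (10 uM final), compounds pinned in DMSO, FITC-labeled PTAP-motif peptide added (50 nM final); after 20 min binding at room temperature, polarization measured.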
Mito fusion yeast – blocks mitochondrial division or promotes mitochondrial fusion | S. cerevisiae fusion-defective mutant growth rescue, CellTiterGlo 48 h | Potency, µM (series often up to 46.1 µM), inactives show at the top dose growth rescue (activation), actives largely listed as activators | 0.23% of 320,000 active | AID 485298; note: % of control where 0% means no effect; nearly all actives have a fitted effect of over 45% in size
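Temperature-sensitive fusion-defective S. cerevisiae (e.g. fzo1-1, mgm1-5) were grown with compound in YPEG medium (3% ethanol, 3% glycerol) for 48 hours at 37C. Growth rescue was measured as viability by CellTiterGlo luminescence after 10 minutes at ambient.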
a7 integrin act – integrin-mediated muscular dystrophy alleviation activation | alpha7betagal myoblasts, beta-gal FDG fluorescence, 48 h | Potency, µM (highest dose often 38.3 µM), inactives show at the highest dose activation, usual class: activators | 0.064% of 350,000 active | AID 624291;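 note: 100% = response of the positive control SU9516; nearly all actives have a fitted effect of over 60% in size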
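alpha7betagal+/- myoblasts (passage 13, 250/well) treated 48 h at 37C with compounds at 1:260 dilution of DMSO stock. Lysed, then beta-galactosidase activity read as FDG fluorescence (ex 480/em 540) after 30 min, with pre-read for autofluorescence.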
A-T KAP1 phos – potential ataxia-telangiectasia treatments restoring KAP-1 phosphorylation | F2112 A-T fibroblasts, KAP-1 phosphorylation AlphaLISA; neocarzinostatin DNA damage 30 min before lysis | Potency, µM (highest dose often 57.5 µM), for the others: at the highest dose activation, usual class: activators | AID 485349 | 0.19% of 320,000 active; note: % of control where 0% means no effect; nearly all actives have a fitted effect of over 45% in size
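ATM-like activity read as KAP-1 phosphorylation via AlphaLISA donor/acceptor antibody pairs after lysis and 6 hr at 25C. Cells were ATM-null patient fibroblasts (F2112, hTERT), dosed 60 min, then exposed to the DSB inducer NCS for 30 min.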
ASM inhibitor – blocks human secretory acid sphingomyelinase; placental ASM, HMU-PC fluorogenic substrate, 60 min; 0.006% of 340,000 active; Potency, µM (doses to about 57.5 µM), without a hit: top-dose activity change, negative = inhibition, most hits filed as inhibitors
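HMU-PC0 cleavage (9 uM final) by human placental ASM, 60 min at 37 °C following 10 min compound exposure at RT; stopped at pH 10, fluorescence Ex 386/Em 447 nm.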
GALK inhibitor – inhibitors of human galactokinase. Purified GALK, Kinase-Glo residual ATP luminescence. P51570. Potency, µM (doses to about 57.5 µM), without a hit: at the highest dose activity change, negative = inhibition, hits mostly inhibitors. 0.007% of 270,000 active; note: % is set by controls: 0 for no effect and ±100 for the full control effect
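Compounds were pin-transferred into ATP buffer (35 uM final), then GALK plus galactose (5 nM, 100 uM final) was added. After 1 h at room temperature, Kinase-Glo Plus was added and luminescence read after 10 min.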
* hit, by the source's call; i = inactive; u = inconclusive; x = no result given; ! = repeats disagree; [ ] = remark or other dose. Unless noted, calls come from the whole dose curve; as a rule, active = well fitted curve in the direction sought with a large enough effect; inconclusive = small, poorly fitted or top-dose-only effect, or another doubt; inactive = no such curve, though single readings can be large; an effect the other way counts as inactive or inconclusive. Potency is the fitted concentration of half-maximal effect.

SMILES	TSG101-PTAP inh	Mito fusion yeast	a7 integrin act	A-T KAP1 phos	ASM inhibitor	GALK inhibitor
CSC1=NSC2=NC(=O)/C(=C\c3coc4ccccc4c3=O)C(=N)N12	35µM*	9%	u	2%	10%	x
OCCC1CN(Cc2nc(-c3ccccc3)cs2)CCN1Cc1ccc(F)cc1 (stereo not drawn)	0%	11µM*	-8%	8%	-1%	4%
COc1ccc([C@]23Cc4cc(OC)c(OC)cc4C(O2)C2=C(CC4(CCCCC4)OC2=O)O3)cc1	x	0%[9.22 µM]	x	-8%[11.5 µM]	x	x
Cc1ccc(CN(C)C(=O)CCc2nc3sc4c(c3c(=O)[nH]2)CCCC4)o1	0%	0%	-54%	13%	21%	2%
Cc1nc(Nc2c(Cl)cccc2Cl)sc1C(=O)Nc1ccccc1	0%	18µM*	-21%	-4%	-7%	-4%
O=C(NC(Cc1ccccc1)C(=O)N1CCCCCC1)c1ccccc1 (stereo not drawn)	-1%	-1%	-35%	19%	-3%	-8%
CC(=O)Nc1ccc(C2=NN(c3ccccc3)C(c3cccs3)C2)cc1 (stereo not drawn)	64%	3%	11%	25µM*	i	-3%
O=c1[nH]ncc2c3ccccc3n(Cc3ccc(F)cc3)c12	-3%	6%	2%	2%	-1%	1%
COC(=O)C1=C(C)NC(C)=C(C(=O)O[C@@H]2CCCN(Cc3ccccc3)C2)[C@@H]1c1cccc([N+](=O)[O-])c1	u	x	x	x	-10%	x
CCOC(=O)c1c(-c2ccc(-c3ccccc3)cc2)csc1NC(=O)CCN1CCOCC1	-1%	10µM*	-27%	10%	u	-2%
C/C(=C\C(=O)c1ccccc1)Nc1ccc(Br)c(Cl)c1	-3%	-1%	11µM*	11%	-2%	-2%
COc1c(F)c(F)c(C(=O)Nc2c(C)cc(Br)cc2C)c(F)c1F	0%	-4%	14%	-3%	0%	-2%
Cc1nc2c(ccc3nc(NC(=O)c4ccc5c(c4)OCCO5)sc32)s1	6%	-4%	21%	-1%	-3%	-1%
CN(Cc1ccccc1F)C(=O)c1ccc(Oc2ccccc2)cc1	1%	22%	10%	14µM*	-1%	-1%
CCOC(=O)c1ccc(N2CCOCC2)c(NS(=O)(=O)c2ccc(F)cc2)c1	1%	-3%	u	1%	-2%	-4%
S=c1[nH]nc(SCc2ccccc2)c2[nH]cnc12	-2%	x	u	x	u	x
CCOc1ccc(C2C(C(=O)OC)=CN(CCOC)C=C2C(=O)OC)cc1	-5%	0%	11%	28µM*	i	2%
C#CCOCCOCCOCCNc1nc(N2CCN(C(=O)[C@H](CCC(=O)O)n3cc(C(N)CO)nn3)CC2)nc(N2CCN(C(=O)[C@H](CCC(=O)O)n3cc(C(N)CC(C)C)nn3)CC2)n1 (stereo partly drawn)	x	-34%	x	18µM*	x	-2%
CCC[n+]1c2ccccc2cc2ccccc21	-9%	-29%	-65%	40µM*	i	-10%
Cc1cc(Oc2ccccc2)nc(-c2ccccc2)n1	-10%	-5%	-8%[7.66 µM]	18µM*	-4%	-1%
Cc1ccc(CN(CC(O)COc2cccc3[nH]cc(C)c23)C(C)(C)C)cc1 (stereo not drawn)	-4%	5.6µM*	-39%	1%	-3%	0%
COc1cccc(C(C(=O)NCC2CCCO2)N(C(=O)Cn2nnc3ccccc32)c2ccc(NC(C)=O)cc2)c1 (stereo not drawn)	-3%	-3%	9%	-6%	4%	0%
CCOC(=O)c1c(NC(=O)c2ccccc2Cl)sc2c1CCc1ccccc1-2	-1%	11µM*	10%	6%	31%	x
O=C(Cn1cnc2c(nnn2Cc2ccc(F)cc2)c1=O)Nc1ccc2c(c1)OCCO2	-6%	11%	u	4%	7%	-2%
COc1ccc(N(CCC#N)C(=O)/C(C#N)=C\c2cccs2)cc1	1%	-2%	-9%	3.2µM*	-2%	-1%
SMILES	TSG101-PTAP inh	Mito fusion yeast	a7 integrin act	A-T KAP1 phos	ASM inhibitor	GALK inhibitor
COc1ccc(Nc2ncnc3ccc(C)cc23)cc1	0%	-3%	3.5µM*	1%	1%	9%
Cc1nc2c(ccc3nc(NC(=O)C(c4ccccc4)c4ccccc4)sc32)s1	1%	7.1µM*	-10%	1%	-6%	x
COc1ccc(/C=C(\C#N)C(=O)OCC(=O)NCc2ccco2)cc1	-1%	0%	4%	5%	-1%	2%
O=C(NC1CCN(Cc2ccccc2)CC1)c1ccccc1	-1%	15%	7%	-11%	1%	2%
COc1ccc(NS(=O)(=O)c2ccc3oc4ccccc4c3c2)cn1	-4%	25µM*	-4%	0%	u	-2%
COc1ccc(Cl)c(OC)c1C(=O)NC(=O)Nc1c(F)cc(F)cc1F	-1%	3%	11%	-8%	4%	3%
COCCCn1c(C(=O)NC2CCCCC2C)cc2c(=O)n3cccc(C)c3nc21 (stereo not drawn)	0%	3%	-12%	13%	13%	3%
N=c1n(CC(=O)c2ccc([N+](=O)[O-])cc2)c2ccccc2n1Cc1ccccc1	30%	-13%	-53%	6%	-9%	2%
CCN(CC(=O)NCc1ccco1)S(=O)(=O)c1ccc(OC)cc1	3%	1%	13%	-3%	1%	x
COCCCNc1oc(/C=C/c2ccccc2)nc1C#N	-7%	15%	-15%	16µM*	i[11.5 µM]	1%
CCN1/C(=C/C=C/C=C/c2sc3ccccc3[n+]2CC)Sc2ccccc21	x	u	x	32µM*	x	18%
CC(=O)N1c2ccc(S(=O)(=O)N3CCCC(C(=O)N4CCCC(C)C4)C3)cc2CC1C (stereo not drawn)	-7%	10%	-23%	24%	4%	3%
CCOC(=O)C1CCN(CC(C)(C)NS(=O)(=O)c2ccc(C)cc2)CC1	-7%	3.5µM*	-10%	1%	-1%	13%
CC1CCN(C(=O)COC(=O)c2c[nH]c3ccccc23)CC1	-4%	0%	-10%	-2%	-1%	x
CC(C)(C)c1ccc(C(=O)NC2CCN(Cc3ccccc3)CC2)cc1	1%	35µM*	-56%	-9%	0%	-1%
O=C(Nc1ccc(CN2CCOCC2)cc1)c1ccc(-c2cc(Cl)ccc2Cl)o1	-6%	10µM*	-58%	0%	u	-4%
COc1cc2c(c(OC)c1OC)-c1c(cc3c(c1O)OCO3)C[C@@H](C)[C@@H](C)C2	1%	18µM*	-22%	-26%	-6%	-2%
Cc1ccc[n+](CC(=O)Nc2cc(C(F)(F)F)ccc2N2CCOCC2)c1	1%	-14%	u	-2%	2%	-1%
